# Values joined by “and” are separate entries in the source; they are usually repeats but may differ in a detail not shown here. Identical values can stand only once. The campaign covered roughly 5,500 compounds. About 2,000 (36%) were called active. Another 18% or so got no clear call; they are omitted. The list shows a part of the results. Unmarked numbers belong to inactive results. Cut-off read from the data, not from the text of the source: active = normalized growth mostly below about 0.91 (no sharp cut-off); inconclusive = no clear call, values can overlap the other calls; inactive = mostly above about 0.92.
# Experiment: chemical genetic growth profiling, strain panel (AID 1159580);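 note: tested at 20 µM; growth read once vehicle control cultures reached saturation at 30 °C; 1 = growth at the plate median or of vehicle wells; lower values mean less growth of the strain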
# Conditions: S. cerevisiae deletion strains, growth OD
smiles,measurement,setting,value
COc1ccc(-c2coc3cc(O)ccc3c2=O)cc1,normalized growth,"locus YAL021C, strain ccr4, stronger effect = lower value",1
same,normalized growth,"locus YAL026C, strain drs2, stronger effect = lower value",0.943
same,normalized growth,"locus YAL030W, strain snc1, stronger effect = lower value",0.986
same,normalized growth,"locus YBL061C, strain skt5, stronger effect = lower value",0.983
same,normalized growth,"locus YBR009C, strain hhf1, stronger effect = lower value",0.953
same,normalized growth,"locus YBR021W, strain FUR4, stronger effect = lower value",0.751 (active)
same,normalized growth,"locus YBR023C, strain chs3, stronger effect = lower value",0.98
same,normalized growth,"locus YBR171W, strain sec66, stronger effect = lower value",0.973
same,normalized growth,"locus YBR229C, strain ROT2, stronger effect = lower value",0.967
same,normalized growth,"locus YBR231C, strain swc5, stronger effect = lower value",0.964
same,normalized growth,"locus YBR279W, strain paf1, stronger effect = lower value",0.993
same,normalized growth,"locus YCL011C, strain gbp2, stronger effect = lower value",0.965
same,normalized growth,"locus YCL016C, strain dcc1, stronger effect = lower value",0.974
same,normalized growth,"locus YCL029C, strain bik1, stronger effect = lower value",0.949
same,normalized growth,"locus YCL061C, strain MRC1, stronger effect = lower value",0.959
same,normalized growth,"locus YCL069W, strain vba3, stronger effect = lower value",0.98
same,normalized growth,"locus YCR088W, strain abp1, stronger effect = lower value",0.982
same,normalized growth,"locus YDL005C, strain med2, stronger effect = lower value",0.982
same,normalized growth,"locus YDL035C, strain GPR1, stronger effect = lower value",0.933
same,normalized growth,"locus YDL040C, strain nat1, stronger effect = lower value",0.985
same,normalized growth,"locus YDL074C, strain BRE1, stronger effect = lower value",0.839
same,normalized growth,"locus YDL101C, strain DUN1, stronger effect = lower value",0.916
same,normalized growth,"locus YDL185W, strain tfp1, stronger effect = lower value",0.964
same,normalized growth,"locus YDL192W, strain arf1, stronger effect = lower value",0.912 (active)
same,normalized growth,"locus YDR001C, strain nth1, stronger effect = lower value",0.978
same,normalized growth,"locus YDR069C, strain doa4, stronger effect = lower value",1.01
same,normalized growth,"locus YDR101C, strain arx1, stronger effect = lower value",0.941
same,normalized growth,"locus YDR137W, strain rgp1, stronger effect = lower value",0.906
same,normalized growth,"locus YDR159W, strain sac3, stronger effect = lower value",0.955
same,normalized growth,"locus YDR162C, strain NBP2, stronger effect = lower value",0.894
same,normalized growth,"locus YDR195W, strain ref2",1.13
same,normalized growth,"locus YDR297W, strain sur2, stronger effect = lower value",0.978
same,normalized growth,"locus YDR318W, strain mcm21, stronger effect = lower value",0.896 (active)
same,normalized growth,"locus YDR334W, strain swr1, stronger effect = lower value",0.989
same,normalized growth,"locus YDR335W, strain msn5, stronger effect = lower value",0.99
same,normalized growth,"locus YDR388W, stronger effect = lower value",0.964
same,normalized growth,"locus YDR392W, strain spt3, stronger effect = lower value",0.726 (active)
same,normalized growth,"locus YDR502C, strain sam2, stronger effect = lower value",0.878 (active)
same,normalized growth,"locus YEL003W, strain gim4, stronger effect = lower value",0.977
same,normalized growth,"locus YEL037C, strain rad23, stronger effect = lower value",0.983
same,normalized growth,"locus YEL061C, strain CIN8 (second series), stronger effect = lower value",0.986
same,normalized growth,"locus YER015W, strain faa2, stronger effect = lower value",0.989
same,normalized growth,"locus YER016W, strain bim1, stronger effect = lower value",0.979
same,normalized growth,"locus YER110C, stronger effect = lower value",0.974
same,normalized growth,"locus YER111C, strain swi4, stronger effect = lower value",0.992
same,normalized growth,"locus YER155C, strain BEM2 (second series), stronger effect = lower value",0.907
same,normalized growth,"locus YER155C, strain BEM2, stronger effect = lower value",0.962
same,normalized growth,"locus YER167W, strain BCK2, stronger effect = lower value",0.973
same,normalized growth,"locus YFR010W, strain ubp6, stronger effect = lower value",0.984
same,normalized growth,"locus YGL078C, strain dbp3, stronger effect = lower value",0.91 (active)
same,normalized growth,"locus YGL086W, strain mad1, stronger effect = lower value",0.884 (active)
same,normalized growth,"locus YGL167C, strain pmr1, stronger effect = lower value",0.997
same,normalized growth,"locus YGL173C, strain kem1, stronger effect = lower value",0.979
same,normalized growth,"locus YGL227W, strain vid30, stronger effect = lower value",0.981
same,normalized growth,"locus YGL240W, strain doc1, stronger effect = lower value",0.916
same,normalized growth,"locus YGL248W, strain PDE1, stronger effect = lower value",0.853 (active)
same,normalized growth,"locus YGL253W, strain hxk2, stronger effect = lower value",0.932
same,normalized growth,"locus YGR135W, strain pre9, stronger effect = lower value",0.821 (active)
same,normalized growth,"locus YGR252W, strain gcn5, stronger effect = lower value",0.698 (active)
same,normalized growth,"locus YHR013C, strain ard1, stronger effect = lower value",0.977
same,normalized growth,"locus YHR027C, strain rpn1, stronger effect = lower value",0.995
same,normalized growth,"locus YHR030C, strain SLT2, stronger effect = lower value",0.975 and 0.906
same,normalized growth,"locus YHR079C, strain IRE1 (second series), stronger effect = lower value",0.969
same,normalized growth,"locus YHR079C, strain IRE1, stronger effect = lower value",0.936
same,normalized growth,"locus YHR094C, strain hxt1, stronger effect = lower value",0.96
same,normalized growth,"locus YHR129C, strain ARP1, stronger effect = lower value",0.929
same,normalized growth,"locus YHR142W, strain chs7, stronger effect = lower value",0.893
same,normalized growth,"locus YHR200W, strain rpn10, stronger effect = lower value",0.904 (active)
same,normalized growth,"locus YIL066C, strain RNR3, stronger effect = lower value",0.957
same,normalized growth,"locus YIL073C, strain SPO22, stronger effect = lower value",0.886
same,normalized growth,"locus YIL125W, strain kgd1, stronger effect = lower value",0.966
same,normalized growth,"locus YIR030C, strain dcg1, stronger effect = lower value",0.961
same,normalized growth,"locus YJL092W, strain hpr5, stronger effect = lower value",0.974
same,normalized growth,"locus YJL095W, strain BCK1 (second series), stronger effect = lower value",0.987
same,normalized growth,"locus YJL095W, strain BCK1, stronger effect = lower value",0.81 and 0.908
same,normalized growth,"locus YJL115W, strain asf1, stronger effect = lower value",0.998
same,normalized growth,"locus YJL129C, strain trk1, stronger effect = lower value",0.954
same,normalized growth,"locus YJL134W, strain LCB3, stronger effect = lower value",0.98
same,normalized growth,"locus YJL154C, strain vps35, stronger effect = lower value",0.982
same,normalized growth,"locus YJL164C, strain tpk1, stronger effect = lower value",0.943
same,normalized growth,"locus YJL166W, strain qcr8, stronger effect = lower value",0.951
same,normalized growth,"locus YJL168C, strain set2, stronger effect = lower value",0.977
same,normalized growth,"locus YJL187C, strain SWE1 (second series), stronger effect = lower value",0.879
same,normalized growth,"locus YJL187C, strain SWE1, stronger effect = lower value",0.984
same,normalized growth,"locus YJR066W, strain TOR1, stronger effect = lower value",0.836
same,normalized growth,"locus YKL009W, strain mrt4, stronger effect = lower value",0.914
same,normalized growth,"locus YKL068W, stronger effect = lower value",0.965
same,normalized growth,"locus YKL085W, strain MDH1 (second series), stronger effect = lower value",0.968
same,normalized growth,"locus YKL085W, strain MDH1, stronger effect = lower value",0.968
same,normalized growth,"locus YKL160W, strain elf1, stronger effect = lower value",0.942
same,normalized growth,"locus YKR001C, strain vps1, stronger effect = lower value",0.837 (active)
same,normalized growth,"locus YKR026C, strain gcn3, stronger effect = lower value",0.981
same,normalized growth,"locus YKR091W, strain srl3, stronger effect = lower value",0.984
same,normalized growth,"locus YLL001W, strain dnm1, stronger effect = lower value",0.954
same,normalized growth,"locus YLL026W, stronger effect = lower value",0.977
same,normalized growth,"locus YLL041C, strain sdh2, stronger effect = lower value",0.983
same,normalized growth,"locus YLR027C, strain aat2, stronger effect = lower value",0.965
same,normalized growth,"locus YLR039C, strain RIC1, stronger effect = lower value",0.784
same,normalized growth,"locus YLR058C, strain SHM2, stronger effect = lower value",0.906
same,normalized growth,"locus YLR102C, strain apc9, stronger effect = lower value",0.975
same,normalized growth,"locus YLR113W, strain HOG1, stronger effect = lower value",0.992
same,normalized growth,"locus YLR221C, strain rsa3, stronger effect = lower value",0.929
same,normalized growth,"locus YLR258W, strain gsy2, stronger effect = lower value",0.99
same,normalized growth,"locus YLR262C, strain YPT6 (second series), stronger effect = lower value",0.881
same,normalized growth,"locus YLR268W, strain sec22, stronger effect = lower value",0.9
same,normalized growth,"locus YLR320W, strain mms22, stronger effect = lower value",0.919
same,normalized growth,"locus YLR330W, strain CHS5, stronger effect = lower value",0.896 (active)
same,normalized growth,"locus YLR342W, strain FKS1 (second series), stronger effect = lower value",0.876
same,normalized growth,"locus YLR342W, strain FKS1, stronger effect = lower value",0.975
same,normalized growth,"locus YLR357W, strain rsc2, stronger effect = lower value",0.95
same,normalized growth,"locus YLR371W, strain rom2, stronger effect = lower value",0.993
same,normalized growth,"locus YLR384C, strain iki3, stronger effect = lower value",0.989
same,normalized growth,"locus YLR418C, strain cdc73, stronger effect = lower value",0.74 (active)
same,normalized growth,"locus YML016C, strain PPZ1, stronger effect = lower value",0.959
same,normalized growth,"locus YML032C, strain rad52, stronger effect = lower value",0.933
same,normalized growth,"locus YML120C, strain ndi1, stronger effect = lower value",0.955
same,normalized growth,"locus YML124C, strain tub3, stronger effect = lower value",0.974
same,normalized growth,"locus YMR058W, strain fet3, stronger effect = lower value",0.952
same,normalized growth,"locus YMR078C, strain ctf18, stronger effect = lower value",0.961
same,normalized growth,"locus YMR125W, strain sto1, stronger effect = lower value",0.98
same,normalized growth,"locus YMR129W, stronger effect = lower value",0.981
same,normalized growth,"locus YMR205C, strain PFK2, stronger effect = lower value",0.972
same,normalized growth,"locus YMR223W, strain ubp8, stronger effect = lower value",0.913
same,normalized growth,"locus YMR231W, strain pep5, stronger effect = lower value",1
same,normalized growth,"locus YMR307W, strain GAS1, stronger effect = lower value",0.706
same,normalized growth,"locus YNL067W, strain RPL9B, stronger effect = lower value",0.87
same,normalized growth,"locus YNL071W, strain lat1, stronger effect = lower value",0.924
same,normalized growth,"locus YNL183C, strain NPR1, stronger effect = lower value",0.872
same,normalized growth,"locus YNL209W, strain ssb2, stronger effect = lower value",0.987
same,normalized growth,"locus YNL233W, strain BNI4, stronger effect = lower value",0.827 (active)
same,normalized growth,"locus YNL248C, strain rpa49, stronger effect = lower value",0.94
same,normalized growth,"locus YNL250W, strain rad50, stronger effect = lower value",0.944
same,normalized growth,"locus YNL271C, strain bni1, stronger effect = lower value",0.941
same,normalized growth,"locus YNL298W, strain CLA4, stronger effect = lower value",0.928
same,normalized growth,"locus YNL307C, strain MCK1, stronger effect = lower value",0.847 (active)
same,normalized growth,"locus YNL322C, strain KRE1 (second series), stronger effect = lower value",0.979
same,normalized growth,"locus YNR049C, strain mso1, stronger effect = lower value",0.986
same,normalized growth,"locus YNR052C, strain pop2, stronger effect = lower value",0.927
same,normalized growth,"locus YOL012C, strain htz1",0.948
same,normalized growth,"locus YOL147C, strain pex11, stronger effect = lower value",0.934
same,normalized growth,"locus YOR001W, strain rrp6, stronger effect = lower value",0.952
same,normalized growth,"locus YOR061W, strain CKA2, stronger effect = lower value",0.985
same,normalized growth,"locus YOR069W, strain VPS5, stronger effect = lower value",0.927
same,normalized growth,"locus YOR070C, strain gyp1, stronger effect = lower value",0.975
same,normalized growth,"locus YOR080W, strain dia2, stronger effect = lower value",0.993
same,normalized growth,"locus YOR083W, strain WHI5, stronger effect = lower value",0.91
same,normalized growth,"locus YOR106W, strain vam3, stronger effect = lower value",0.915
same,normalized growth,"locus YOR136W, strain idh2, stronger effect = lower value",0.95
same,normalized growth,"locus YOR144C, strain elg1, stronger effect = lower value",0.968
same,normalized growth,"locus YOR184W, strain ser1, stronger effect = lower value",0.931
same,normalized growth,"locus YOR231W, strain MKK1, stronger effect = lower value",0.934
same,normalized growth,"locus YOR265W, strain rbl2, stronger effect = lower value",0.999
same,normalized growth,"locus YOR270C, strain vph1, stronger effect = lower value",0.807
same,normalized growth,"locus YOR290C, strain snf2, stronger effect = lower value",0.88
same,normalized growth,"locus YOR316C, strain cot1, stronger effect = lower value",0.96
same,normalized growth,"locus YPL051W, strain arl3, stronger effect = lower value",0.943
same,normalized growth,"locus YPL078C, strain atp4, stronger effect = lower value",0.905
same,normalized growth,"locus YPL106C, strain sse1, stronger effect = lower value",0.984
same,normalized growth,"locus YPL240C, strain hsp82, stronger effect = lower value",0.984
same,normalized growth,"locus YPL241C, strain CIN2, stronger effect = lower value",0.998
same,normalized growth,"locus YPL256C, strain CLN2, stronger effect = lower value",0.922
same,normalized growth,"locus YPR119W, strain clb2, stronger effect = lower value",0.973
same,normalized growth,"locus YPR141C, strain kar3, stronger effect = lower value",0.967
same,normalized growth,"locus YPR163C, strain tif3, stronger effect = lower value",0.794 (active)
same,normalized growth,"locus YPR167C, strain met16, stronger effect = lower value",0.93
same,normalized growth,"strain wtn01, stronger effect = lower value",0.911

# From PubChem BioAssay AID1159580 (chemical genetic matrix, 2015)
